TCR act: Activators of T cell receptors: qHTS campaign | primary human leukocytes, anti-CD3, IL-2 HTRF, 48 h | Potency, µM (titrated, usually from 9.22 µM), actives largely listed as activators | 330,000 tested, under 10 active
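Primary human leukocytes receive a-CD3 beads and test compound and are incubated 48 hr. Secreted IL-2 is then assayed by HTRF, measuring 665nm acceptor emission after 320nm excitation of the europium donor.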
PI5P4K alpha inh: qHTS for Inhibitors of phosphatidylinositol 5-phosphate 4-kinase (PI5P4K); Phosphatidylinositol 5-phosphate 4-kinase type-2 alpha (Homo sapiens), P48426; actives 1.2% (n = 330,000); max response, %; PI5P4Kalpha enzyme, ADP-Glo luminescence, 60 min; hits give low values; active means max response of -50% or lower; inconclusive means between -30% and -50%; inactive means -30% or higher; further: value at the top dose of about 77 µM
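ADP-Glo luminescence end-point after a 60 min room-temperature kinase reaction. PI5P4Kalpha and substrate in HEPES pH 7.4 buffer with EGTA, 0.1% CHAPS and 5% DMSO; ATP at 5 microM final.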
VDR inhibitor: Inhibitors of the vitamin D receptor (VDR): qHTS | Vitamin D3 receptor (Homo sapiens), P11473 | VDR-SRC2-3 peptide fluorescence polarization, 2 h | Potency, µM, actives largely listed as inhibitors | actives 0.93% (n = 400,000) | AID 504847, 2011
Target sequence (P11473 whole entry, looked up): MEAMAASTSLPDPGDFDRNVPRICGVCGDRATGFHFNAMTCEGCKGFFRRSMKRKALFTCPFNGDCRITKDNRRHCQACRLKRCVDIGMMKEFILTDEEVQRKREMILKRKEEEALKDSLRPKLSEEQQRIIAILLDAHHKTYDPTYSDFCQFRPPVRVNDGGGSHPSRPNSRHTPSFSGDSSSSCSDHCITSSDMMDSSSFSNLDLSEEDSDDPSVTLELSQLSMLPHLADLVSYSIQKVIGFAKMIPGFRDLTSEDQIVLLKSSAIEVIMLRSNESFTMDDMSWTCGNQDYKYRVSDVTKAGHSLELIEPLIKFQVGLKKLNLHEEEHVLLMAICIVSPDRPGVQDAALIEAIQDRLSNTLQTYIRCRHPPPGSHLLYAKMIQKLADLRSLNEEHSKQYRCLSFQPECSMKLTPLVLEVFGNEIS
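Fluorescence polarization assay of small-molecule disruption of VDR binding to coregulator peptide SRC2-3. Compounds and controls pin-transferred, then read after 2 h incubation at ambient room temperature.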
FEN1 inhibitor: qHTS Assay for the Inhibitors of Human Flap endonuclease 1 (FEN1); Recombinant FEN1 flap cleavage, fluorescence, 15 min; Potency, µM (highest dose often 114 µM), usual class: inhibitors; actives 0.35% (n = 390,000); P39748; further: nearly all actives have a fitted effect of over 65% in size
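Potency values derive from four-parameter Hill fits of normalized qHTS data. The reaction used 10 nM FEN1 preincubated 15 min at room temperature with compound, then 50 nM DNA substrate, read at 0 and 15 min.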
PLK1 PBD inh: qHTS for Inhibitors of PLK1-PDB (polo-like kinase 1 - polo-box domain): Primary Screen. Serine/threonine-protein kinase PLK1 (Homo sapiens), P53350. Plk1 PBD binding of FITC phosphopeptide, fluorescence polarization. Potency, µM, most hits filed as inhibitors. actives 2.8% (n = 360,000). AID 720504, 2013; further: series mostly up to about 57 µM; nearly all actives have a fitted effect of over 65% in size
WRN inhibitor: qHTS for Inhibitors of WRN Helicase. Bifunctional 3'-5' exonuclease/ATP-dependent helicase WRN (Homo sapiens), Q14191. WRN helicase unwinding, fluorescent forked duplex, kinetic. Potency, µM (titrated, usually from 114 µM), actives largely listed as inhibitors. actives 0.46% (n = 360,000); further: nearly all actives have a fitted effect of over 55% in size
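WRN at 20 nM final preincubated with compound 15 min at room temperature; reaction started with 100 nM fluorophore/quencher forked duplex oligonucleotide and 2 mM ATP final. Unwinding followed kinetically by red fluorescence (ex 525, em 598 nm).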
Numbers stand for hits; – = inactive; ? = inconclusive; · = no result given. Only some compounds are listed: those with a hit (about 3.7% of all), similar ones and a draw of the others. Unless noted, the call rests on the fitted dose curve; in most records, active means well fitted curve in the direction sought with a large enough effect; inconclusive means small, poorly fitted or top-dose-only effect, or another doubt; inactive means no such curve, though single readings can be large; an effect the other way counts as inactive or inconclusive.

SMILES	TCR act	PI5P4K alpha inh	VDR inhibitor	FEN1 inhibitor	PLK1 PBD inh	WRN inhibitor
CCC1=NN2C(=N)/C(=C\c3ccc(SCc4ccco4)o3)C(=O)N=C2S1	–	-52.0	–	–	?	50.1µM
O=c1[nH]n(-c2ccccc2)c(=O)c2ccccc12	–	–	–	–	–	–
NC(=S)N/N=C/c1cccc(O)c1O	–	–	–	–	–	–
COc1ccc(C(=O)O)cc1S(=O)(=O)Nc1ccc(C)cc1	–	–	–	–	–	–
CCCOc1ccc(Cl)cc1CNc1ccccc1	–	–	–	–	16.8µM	–
Cc1ccccc1OCC(O)Cn1c(Br)nc2c1c(=O)[nH]c(=O)n2C (centres undefined)	–	–	–	–	–	–
C=C[C@@]1(C)CC(=O)[C@]2(O)[C@@]3(C)[C@H](O)CCC(C)(C)[C@@H]3[C@H](O)[C@H](OC(C)=O)[C@@]2(C)O1	·	·	–	·	·	·
CCCNC(=O)Cn1nc(-c2ccc(F)cc2)c2cnc3ccc(F)cc3c21	·	·	–	–	·	·
CC1(C)CC(=O)c2cc(C(=O)Nc3ccccc3)c(=O)[nH]c2C1	·	·	·	–	·	·
CC(C)(C)Cc1nnc(NC(=O)c2ccc3c(c2)OCO3)s1	–	?	?	–	15µM	?
Cc1cccc(-n2c(C)cc(/C=C3/C(=N)N4C(c5ccccc5)=CSC4=NC3=O)c2C)c1	–	–	–	–	–	–
Cc1cc2nc3c(=O)n(CCc4ccccc4)c(=O)[nH]c3nc2cc1N	–	-86	–	–	2.7µM	–
CCNc1ccccc1CP(=O)(c1ccccc1)c1ccccc1O (centres undefined)	–	?	20µM	–	21µM	?
O=C1CCc2cc(-c3csc(-c4ccc(O)cc4)n3)ccc2N1	·	·	·	–	·	·
CC(N)COC(=O)C(CCCCN)NC(=O)Cc1c(-c2ccc3ccccc3c2)[nH]c2c1ccc1ccccc12 (centres undefined)	·	·	–	·	·	·
CC(=O)N1CCc2c(sc(NC(=O)c3ccc([N+](=O)[O-])o3)c2C(N)=O)C1	·	-65	·	·	?	–
COc1ccc(N=C2C(=S)N(c3ccc(OC)cc3)C(=NS(=O)(=O)c3ccccc3)N2c2ccccc2)cc1	–	?	?	–	3µM	–
Cc1ccc2c(c1)c(CC(NC(=O)c1ccccc1Oc1ccccc1)C(=O)O)cn2C(=O)OCc1ccccc1 (centres undefined)	·	·	32µM	·	·	·
Cn1c(=O)c(=O)n(C)c2cc(C(=O)NCc3ccccc3Cl)ccc21	·	·	–	–	·	·
O=C(O)CC/C(=C\c1ccc(N2CCCC2)c([N+](=O)[O-])c1)c1nc2ccccc2s1	–	–	?	?	34µM	?
Cc1ccc(C2C(/C=C3/SC(=S)NC3=O)=C(c3cccs3)Oc3ccccc32)cc1 (centres undefined)	–	·	–	?	?	79µM
N#Cc1ccc(-c2cccs2)nc1SCc1c(F)cccc1Cl	·	·	–	–	·	·
Cc1ccc(C2CC(c3ccco3)n3ncnc3N2)cc1 (centres undefined)	–	–	–	–	?	–
CCCNc1ncc2c(=O)[nH][nH]c(=O)c2n1	–	-55	–	–	–	–
O=C(Nc1ccc(Cl)cc1F)c1cc(S(=O)(=O)NCc2ccc3c(c2)OCO3)ccc1F	·	·	–	–	·	·
COc1cc(-c2nc(Cn3nnc(C(=O)Nc4cc(C)cc(C)c4)c3C)c(C)o2)cc(OC)c1OC	·	·	–	–	·	·
COc1ccc(C(=O)O)cc1NC(=S)NC(=O)C(c1ccccc1)c1ccccc1	–	–	–	–	60µM	–
O=C(Oc1ccc(C(=S)N2CCOCC2)cc1)c1ccccc1F	–	–	?	–	21µM	–
CCOC(=O)c1c(NC(=O)c2c(C(=O)O)cccc2[N+](=O)[O-])sc2c1CCCC2	–	?	?	–	12µM	–
CCSc1ncc(Cl)c(C(=O)N(Cc2ccccc2)Cc2ccco2)n1	·	·	–	–	·	·
